Results filed as inconclusive are left out. Activity calls are given as the source filed them. Calls follow the shape of the dose curve; as a rule, active = well fitted curve in the direction sought with a large enough effect; inconclusive = small, poorly fitted or top-dose-only effect, or another doubt; inactive = no such curve, though single readings can be large; an effect the other way counts as inactive or inconclusive. Starred links: 1 amine or outer side, 2 acyl side, 3 side chain; linkers in the order of their positions; H or OH if unused. Positions of bridges follow the written chain, without caps; N, C: chain ends. Non-standard residues stand in square brackets, D forms with d. Residues, ends and D or L forms follow the SMILES beside them. Chains are numbered I, II in the order given. Actinocin(9to1) = Cc1c2oc3c(C)ccc(C(=O)[*:1])c3nc-2c(C(=O)[*:2])c(N)c1=O; NMeV = CN[CH](C(=O)O)C(C)C; Sar = CNCC(=O)O

Test [1] can be described thus: Quantitative High-Throughput drug screen in 47 multiple myeloma cell lines against the NCATS MIPE library collection: Karpas417_ECACC cell viability assay (AID 1918961). As to conditions: Karpas417 myeloma viability, CellTiter-Glo ATP luminescence, 48 h; viability (% of DMSO): at 45.8 µM (top of the series). The method in brief:
(§1)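 CellTiter-Glo ATP luminescence gave viability after 48 h compound treatment at 37C of 500 multiple myeloma cells per well. Normalisation used DMSO-only wells as 100% and media-only wells as 0% viability; primary qHTS of approved and investigational drugs.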
In general terms: Cellular ATP, detected with luciferase, serves as a proxy for viable cell number.

Test [2] is described as follows: Quantitative High-Throughput drug screen in 47 multiple myeloma cell lines against the NCATS MIPE library collection: KHM11_PLB cell viability assay (AID 1918962). Also: nearly all actives have a fitted effect of over 35% in size. The method in brief: (§2)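 Myeloma cells (500 per well) were exposed to MIPE 4.0 compounds by pin transfer and incubated 48 hours at 37C, 5% CO2. Viability was read as ATP by CellTiter-Glo luminescence, normalised to DMSO (100%) and media-only (0%) wells.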

Test [3] can be described thus: Quantitative High-Throughput drug screen in 47 multiple myeloma cell lines against the NCATS MIPE library collection: JIM3_ECACC cell viability assay (AID 1918963; also: nearly all actives have a fitted effect of over 35% in size). The method in brief:
as §2

Test [4] can be described thus: Quantitative High-Throughput drug screen in 47 multiple myeloma cell lines against the NCATS MIPE library collection: JIM1_ECACC cell viability assay (AID 1918964). The method in brief:
(§3)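 Luminescent ATP measurement with CellTiter-Glo gives viability, scaled between DMSO-only wells (100%) and media-only wells (0%). Cells, 500 per well, faced library compounds for 48 hours at 37C.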

Test [5] is described as follows: Quantitative High-Throughput drug screen in 47 multiple myeloma cell lines against the NCATS MIPE library collection: INA6_PLB cell viability assay (AID 1918965; also: nearly all actives have a fitted effect of over 55% in size). The method in brief: as §1
Test [6] in a line: Quantitative High-Throughput drug screen in 47 multiple myeloma cell lines against the NCATS MIPE library collection: JJN3_DSMZ cell viability assay (AID 1918966; also: nearly all actives have a fitted effect of over 50% in size). In a few lines: as §3
The nature of test [7]: Quantitative High-Throughput drug screen in 47 multiple myeloma cell lines against the NCATS MIPE library collection: H1112_PLB cell viability assay (AID 1918967; also: nearly all actives have a fitted effect of over 30% in size). The method in brief:
as §3

Test [8] is described as follows: Quantitative High-Throughput drug screen in 47 multiple myeloma cell lines against the NCATS MIPE library collection: Karpas25_ECACC cell viability assay (AID 1918968; also: nearly all actives have a fitted effect of over 35% in size). The method in brief: as §3
Test [9] in a line: Quantitative High-Throughput drug screen in 47 multiple myeloma cell lines against the NCATS MIPE library collection: KMS27_JCRB cell viability assay (AID 1918970). Also: nearly all actives have a fitted effect of over 30% in size. As to conditions: KMS27 myeloma cells, CellTiter-Glo ATP viability, 48 h; viability (% of DMSO): at 45.8 µM (top of the series). In a few lines: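 Each line is seeded at 500 cells per well and treated with library compounds for 48 hours under 37 °C, 5% CO2. CellTiter-Glo is then added for 5 min at room temperature before median relative luminescence is recorded.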

Test [10] in a line: Quantitative High-Throughput drug screen in 47 multiple myeloma cell lines against the NCATS MIPE library collection: KMS12BM_JCRB cell viability assay (AID 1918971). Also: nearly all actives have a fitted effect of over 35% in size. The method in brief: (§4)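 Relative luminescence from CellTiter-Glo served as the viability signal, referenced to DMSO-treated (100%) and cell-free medium (0%) controls. Treatment lasted 48 hours at 37C with 500 cells per well.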

The nature of test [11]: Quantitative High-Throughput drug screen in 47 multiple myeloma cell lines against the NCATS MIPE library collection: KMS12PE_JCRB cell viability assay (AID 1918972). Also: nearly all actives have a fitted effect of over 30% in size. The method in brief: as §1
Test [12] can be described thus: Quantitative High-Throughput drug screen in 47 multiple myeloma cell lines against the NCATS MIPE library collection: KMS26_JCRB cell viability assay (AID 1918975). Also: nearly all actives have a fitted effect of over 45% in size. In a few lines: as §4
Test [13] can be described thus: Quantitative High-Throughput drug screen in 47 multiple myeloma cell lines against the NCATS MIPE library collection: MMM1_PLB cell viability assay (AID 1918976). Also: nearly all actives have a fitted effect of over 35% in size. In a few lines:
(§5)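 ATP-based CellTiter-Glo luminescence after 48 h drug exposure (37 °C, 5% CO2) of 500 myeloma cells per well. DMSO-only wells set 100% viability, media-only wells 0%; MIPE 4.0 library added by pin tool.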

Test [14] is described as follows: Quantitative High-Throughput drug screen in 47 multiple myeloma cell lines against the NCATS MIPE library collection: MOLP8_DSMZ cell viability assay (AID 1918977). Also: nearly all actives have a fitted effect of over 45% in size. In a few lines: as §5
Test [15] in a line: Quantitative High-Throughput drug screen in 47 multiple myeloma cell lines against the NCATS MIPE library collection: NCIH929_DSMZ cell viability assay (AID 1918978). Also: nearly all actives have a fitted effect of over 35% in size. The method in brief:
as §5

Test [16] is described as follows: Quantitative High-Throughput drug screen in 47 multiple myeloma cell lines against the NCATS MIPE library collection: OCIMY1_PLB cell viability assay (AID 1918979). Also: nearly all actives have a fitted effect of over 35% in size. In a few lines: as §5
A short description of test [17]: Quantitative High-Throughput drug screen in 47 multiple myeloma cell lines against the NCATS MIPE library collection: MM1R_ATCC cell viability assay (AID 1918981). Also: nearly all actives have a fitted effect of over 35% in size. In a few lines: as §5
The nature of test [18]: Quantitative High-Throughput drug screen in 47 multiple myeloma cell lines against the NCATS MIPE library collection: KMS20_JCRB cell viability assay (AID 1918973). Also: nearly all actives have a fitted effect of over 45% in size. In a few lines:
as §3

The nature of test [19]: Quantitative High-Throughput drug screen in 47 multiple myeloma cell lines against the NCATS MIPE library collection: MM1S_ATCC cell viability assay (AID 1918980). Also: nearly all actives have a fitted effect of over 45% in size. In a few lines: as §5
The nature of test [20]: Quantitative High-Throughput drug screen in 47 multiple myeloma cell lines against the NCATS MIPE library collection: KMS21BM_JCRB cell viability assay (AID 1918974). The conditions noted are these: ATP luminescence, 48 h; viability: at 45.8 µM (top of the series). In a few lines:
as §3
Potency is read from the fitted curve at half-maximal effect.

For `O=C(C=Cc1ccc(CN(CCO)CCc2c[nH]c3ccccc23)cc1)NO`, the Potency in [1] was 105 nM (active); in test [2], 209 nM (active); in [3], 332 nM (active); in test [4], 132 nM (active); in [5] it was 29.6 nM (active); in [6], 93.5 nM (active). Moreover, the Potency in [7] was 187 nM (active); in test [8], 59 nM (active); in test [9], 105 nM (active); in test [10], 83.3 nM (active); in test [11], 83.3 nM (active); in test [12], 105 nM (active). For the same compound, the Potency was 66.2 nM (active) in [13]; 83.3 nM (active) in [14]; 105 nM (active) in test [15]; 296 nM (active) in [16]; 59 nM (active) in [17].

For `NC(=O)Nc1sc(-c2ccc(F)cc2)cc1C(N)=O`, the Potency in [1] is 74.3 nM (active); in [2], 833 nM (active); in [3] it was 4690 nM (active); in test [4] it was 74.3 nM (active); in test [5], 332 nM (active); in test [6], 418 nM (active). For the same compound, the Potency was 418 nM (active) in test [8]; 166 nM (active) in test [9]; 4180 nM (active) in test [10]; 935 nM (active) in [11]; 1660 nM (active) in test [18]; 2960 nM (active) in [12]. Moreover, the Potency was 3320 nM (active) in test [13]; 13200 nM (active) in test [14]; 20.9 nM (active) in test [15]; 332 nM (active) in [19]; 4690 nM (active) in [17].

Consider `Cc1c2oc3c(C)ccc(C(=O)NC4C(=O)NC(C(C)C)C(=O)N5CCCC5C(=O)N(C)CC(=O)N(C)C(C(C)C)C(=O)OC4C)c3nc-2c(C(=O)NC2C(=O)NC(C(C)C)C(=O)N3CCCC3C(=O)N(C)CC(=O)N(C)C(C(C)C)C(=O)OC2C)c(N)c1=O` (configuration not stated) (I: TVP[Sar][NMeV] / II: TVP[Sar][NMeV]; ester I:1-I:C, II:1-II:C; linker I:N-II:N via Actinocin(9to1); configuration not given here), for which the Potency entry in [1], in [2], in [3], in test [4], in [5] and in test [6] was “inactive” each time. Also, the Potency entry in test [7], in test [8], in test [9], in test [10], in [11] and in [18] was “inactive” each time. The Potency entry in [12], in test [13], in test [14], in test [15], in test [16] and in test [19] was “inactive” each time. For the same compound, in [17], the Potency result was “inactive”.

`CNC(=O)c1ccc(Nc2cc(Nc3ccccc3S(=O)(=O)C(C)C)c3cc[nH]c3n2)nc1`: the Potency in test [1] is 118 nM (active); in test [2], 833 nM (active); in [3] it was 1180 nM (active); in test [4] it was 3320 nM (active); in test [5], 469 nM (active); in test [6], 16600 nM (active). For the same compound, the Potency is 4180 nM (active) in [7]; 590 nM (active) in test [8]; 2090 nM (active) in test [9]; 16600 nM (active) in test [10]; 1180 nM (active) in test [11]; 935 nM (active) in test [18]. The Potency was 418 nM (active) in test [20]; 18700 nM (active) in test [12]; 11800 nM (active) in test [13]; 10500 nM (active) in test [14]; 935 nM (active) in test [15]; 13200 nM (active) in test [19]. Besides, the Potency in test [17] is 6620 nM (active).

For the origin of these results see PubChem BioAssay (NCATS).
